Out of some 77,000 compounds screened, about 4,600 (6%) were called active. About 1% were inconclusive and are not listed. Only a selection was taken, and actives are over-represented in it overall. Values without a mark were called inactive.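 Rule for the calls: active = mean inhibition above about 93%, with at least 55% of replicates each passing it (limit read from the data, passing the limit was not always enough); inconclusive = only one of those two conditions holds; inactive = neither condition holds.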

The nature of this assay: growth inhibition of T. cruzi in host fibroblasts – cell-based, beta-gal Tulahuen parasites, NIH3T3 host, luminescence, primary screen (AID 624255). Conditions: T. cruzi beta-gal in NIH3T3, GalScreen luminescence, 90 h; at 8.34 µM; active compounds read high.
For the compound `O=C(Nc1cccc(F)c1)N[C@@H]1CC[C@@H](CCn2cc(Cc3ccccc3)nn2)O[C@@H]1CO`, the inhibition was 42.3%.

On to `CNC(=O)C[C@@H]1CC[C@@H]2[C@H](COc3ccc(NC(=O)Nc4ccccc4)cc3C(=O)N2C)O1`, for which the inhibition is 7.48%.

With `O=C(CC1CC1)N1CC[C@@H]2[C@H](CO)Nc3ccc(-c4ccc(F)cc4)cc3[C@@H]21`, the inhibition was 89.6%.

On to `CCN1[C@@H]2Cn3c(ccc(-c4cccnc4)c3=O)[C@H]1[C@@H](C(=O)NC1CCCCC1)[C@@H]2CO`, for which the inhibition was -16.4%.

Consider `O=C(Nc1ccc(F)cc1)N[C@H]1CC[C@H](CCn2cc(-c3ccc(F)cc3)nn2)O[C@@H]1CO`, for which the inhibition was -16.9%.

For `CC(C)NC(=O)N1CCCCN2[C@@H](CO)[C@@H](c3ccc(C#Cc4ccccc4)cc3)[C@@H]2C1`, the inhibition is 80.4%.

With `COc1cccc(C(=O)Nc2ccc3c(c2)C(=O)N(C)[C@@H]2CC[C@H](CC(=O)NCC4CC4)O[C@@H]2CO3)c1`, the inhibition is 22.9%.

Consider `C[C@@H]1CN([C@@H](C)CO)C(=O)c2cc(NC(=O)Nc3ccc4c(c3)OCO4)ccc2O[C@@H](C)CCCCO[C@@H]1CN(C)C(=O)Nc1ccc2c(c1)OCO2`, for which the inhibition was -7.76%.

For `COc1ccccc1C#Cc1ccc([C@@H]2[C@H](CO)N3CCCCN(CCC(F)(F)F)C[C@@H]23)cc1`, the inhibition was 42.4%.

Consider `OC[C@H]1[C@H](c2ccc(-c3cccc(F)c3)cc2)[C@@H]2CN(Cc3cncnc3)CCCCN12`, for which the inhibition was 107% (active).

Consider `COc1ccc(CNC(=O)C[C@H]2C[C@H]3c4cc(NS(C)(=O)=O)ccc4O[C@H]3[C@@H](CO)O2)cc1`, for which the inhibition was -53%.

As for `OC[C@H]1[C@H](c2ccc(-c3cccnc3)cc2)[C@H]2CN(Cc3ccccn3)CCCCN21`, the inhibition was 79.7%.

For `COc1ccc(NC(=O)Nc2ccc3c(c2)C(=O)N([C@H](C)CO)C[C@@H](C)[C@H](CN(C)Cc2ccc(Cl)c(Cl)c2)OCCCC[C@@H](C)O3)cc1`, the inhibition is 126% (active).

Consider `CO[C@H]1CN(C)C(=O)c2cc(NC(=O)C3CC3)ccc2OC[C@@H](C)N(CCc2ccccc2)C[C@H]1C`, for which the inhibition is 11.1%.

With `CCNC(=O)Nc1ccc2c(c1)C(=O)N(C)[C@@H]1CC[C@@H](CC(=O)NC3CCCCC3)O[C@H]1CO2`, the inhibition is 12.5%.

On to `O=C(c1ccncc1)N1CCCCN2[C@H](CO)[C@H](c3ccc(-c4ccccc4)cc3)[C@H]2C1`, for which the inhibition is 103% (active).

Regarding `COCC(=O)N1CCCCN2[C@H](CO)[C@@H](c3ccc(-c4ccc(OC)cc4)cc3)[C@@H]2C1`, the inhibition is 4.91%.

In the case of `CCC(=O)N(C)C[C@H]1Oc2cc(C#CCC(C)C)ccc2S(=O)(=O)N([C@H](C)CO)C[C@H]1C`, the inhibition was 41.2%.

Turning to `C[C@H]1CN([C@@H](C)CO)C(=O)Cc2cc(NC(=O)Cc3cn(C)c4ccccc34)ccc2O[C@H]1CN(C)Cc1ccccc1`, the inhibition is 83.1%.

With `CC(C)CC#Cc1ccc2c(c1)O[C@H](CN(C)C(=O)c1cccnc1)[C@@H](C)CN([C@H](C)CO)S2(=O)=O`, the inhibition is 78.2%.

`COc1ccc(S(=O)(=O)N(C)C[C@H]2Oc3ccc(NC(=O)Nc4ccccc4)cc3CC(=O)N([C@H](C)CO)C[C@@H]2C)cc1`: the inhibition is -16.8%.

For `O=C(NC[C@@H]1[C@H](c2ccccc2)[C@H](CO)N1CC1CCCC1)c1cccnc1`, the inhibition is 15.8%.

In the case of `COc1ccc(CN(C)C[C@@H]2Oc3ccc(NS(=O)(=O)c4ccc(F)cc4)cc3C(=O)N([C@@H](C)CO)C[C@@H]2C)cc1`, the inhibition is 11.1%.

On to `CCNC(=O)Nc1ccc2c(c1)C(=O)N(C)[C@H]1CC[C@@H](CC(=O)N[C@H](C)c3ccccc3)O[C@@H]1CO2`, for which the inhibition is 13.7%.

Consider `C[C@H]1CN([C@@H](C)CO)S(=O)(=O)c2ccc(C#CC3CCCC3)cc2O[C@H]1CN(C)C(=O)Cc1ccncc1`, for which the inhibition is 118% (active).

On to `CC(=O)N(C)C[C@@H]1Oc2cc(-c3cccnc3)ccc2S(=O)(=O)N([C@H](C)CO)C[C@H]1C`, for which the inhibition is -140%.

With `COc1ccc(NC(=O)N[C@H]2C=C[C@H](CC(=O)NCc3ccccn3)O[C@H]2CO)cc1`, the inhibition is -16.1%.

For `C[C@H](O)C#Cc1ccc2c(c1)O[C@H](CN(C)Cc1cccnc1)[C@@H](C)CN([C@H](C)CO)S2(=O)=O`, the inhibition was 34.8%.

As for `COc1ccc(-c2ccc3c(c2)[C@@H]2[C@@H](CCN2C(=O)Cc2ccccn2)[C@H](CO)N3C)cc1`, the inhibition is 90.9% (active).

For the compound `CN(C)C(=O)c1cccc(-c2ccc3c(c2)[C@H]2[C@H](CCN2C(=O)Cc2ccccc2)[C@H](CO)N3)c1`, the inhibition is 80.1%.

`O=C(C1CCC1)N1CC[C@H]2[C@H](CO)Nc3ccc(-c4cccc(F)c4)cc3[C@H]21`: the inhibition is 92.4%.

In the case of `COCC(=O)Nc1ccc2c(c1)C(=O)N(C)C[C@H](OC)[C@@H](C)CN(C(=O)c1cnccn1)[C@H](C)CO2`, the inhibition was 7.73%.

For `C[C@@H]1CN([C@@H](C)CO)C(=O)c2cccc(NC(=O)c3cnccn3)c2O[C@H]1CN(C)Cc1ccc(C(=O)O)cc1`, the inhibition is -4.45%.

With `Cn1cnc(S(=O)(=O)N2CC[C@@H]3[C@H]2c2cc(C#Cc4cccc(F)c4)ccc2N[C@@H]3CO)c1`, the inhibition was -22.2%.

Regarding `COCC(=O)Nc1ccc2c(c1)C(=O)N(C)C[C@@H](OC)[C@@H](C)CN(CC1CCCCC1)[C@@H](C)CO2`, the inhibition is 5.52%.

As to `O=C(Nc1ccc(Cl)cc1)N[C@@H]1CC[C@@H](CCNC(=O)c2ccccc2F)O[C@H]1CO`, the inhibition was 169% (active).

On to `CC(=O)N1[C@H](CNC(=O)C2CC2)[C@@H](c2ccc(-c3cccc(F)c3)cc2)[C@@H]1CO`, for which the inhibition is 98.8% (active).

In the case of `C[C@@H]1CN([C@H](C)CO)C(=O)Cc2cc(NC(=O)Nc3ccccc3)ccc2O[C@@H]1CN(C)Cc1ccc(C(F)(F)F)cc1`, the inhibition was 86.5%.

Turning to `CO[C@H]1CN(C)C(=O)c2cc(NC(=O)C3CCC3)ccc2OC[C@H](C)N(C)C[C@H]1C`, the inhibition was 17%.

For `CCC(=O)N1CCCCN2[C@H](C1)[C@@H](c1ccc(C#CCOC)cc1)[C@@H]2CO`, the inhibition is 14%.

Consider `O=C(c1cccnc1)N1C[C@H]2[C@@H](c3ccccc31)[C@H](CO)N2C(=O)C1CCCCC1`, for which the inhibition is 19.5%.

On to `N#Cc1cccc(-c2ccc3c(c2)[C@H]2[C@H](CCN2S(=O)(=O)c2ccc(F)cc2)[C@@H](CO)N3)c1`, for which the inhibition is 19.2%.

For the compound `COc1cccc(S(=O)(=O)N2C[C@@H](O)COC[C@@H]3O[C@H](CC(=O)Nc4ccccc4)CC[C@H]32)c1`, the inhibition was 109% (active).

Turning to `CC(C)C#Cc1cnc2c(c1)C(=O)N([C@@H](C)CO)C[C@@H](C)[C@H](CN(C)C(=O)CCN1CCCCC1)O2`, the inhibition is 15%.

On to `COc1ccc(NC(=O)Nc2ccc3c(c2)C(=O)N([C@H](C)CO)C[C@H](C)[C@H](CN(C)S(=O)(=O)c2ccc(Cl)cc2)OCCCC[C@H](C)O3)cc1`, for which the inhibition is 115% (active).

For the compound `COCC(=O)Nc1ccc2c(c1)C(=O)N(C)[C@@H]1CC[C@H](CC(=O)NCC3CCCCC3)O[C@H]1CO2`, the inhibition is -49.4%.

The values are drawn from PubChem BioAssay AID624255 (Broad Institute, 2012).
